Results taken from PubChem BioAssay (NCI).
Compounds without any hit were thinned out: in the full panel of roughly 83,000, 20% have a hit.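 In brief: 96-well plates, 48 h treatment, single concentration, percent growth endpoint.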 A number with no mark means an inactive call. Activity calls are given as the source filed them.

Test system: RPMI-8226 leukemia
Test: NCI-60 one-dose screen, 48 h (100 = growth as untreated, 0 = no growth, -100 = all killed)
Settings: 10 µM unless noted
Method: Growth inhibition of the RPMI-8226 human tumor cell line is measured as a screen for anti-cancer activity. Cells are grown in 96 well plates and exposed to the test compound for 48 hours. Compounds are tested at a single concentration, which is 10^-5 M for most compounds. The reported endpoint is percent growth (GI% or GIPRCNT), where numbers from 0 - 100% represent growth inhibition, and numbers from -100% - 0 represent cell death. For example, a value of 40 represents 60% growth inhibition. A value of 0 means no net growth occurred over the course of the experiment. A value of -40 indicates 40% of cells at the beginning of the experiment died by the end of the experiment. A value of -100 means all cells are dead at the end of the experiment.
NCI-60 Human Tumor Cell Lines Screen was performed using the standard one-dose NCI protocol, which is described in more detail at https://dtp.cancer.gov/discovery_development/nci-60/default.htm.
Compounds with GIPRCNT values below 10 were considered active. Activity score was based on GIPRCNT using the following formula: […]
Score is 0 for GIPRCNT values of 100 or above, 50 for GIPRCNT values of 0, and 100 for GIPRCNT values of -100.

**Q.** Which growth does the source give for `C=C1C(=O)O[C@H]2[C@H]1CC/C(Cn1cc(-c3ccc(F)cc3)nn1)=C\CC[C@@]1(C)O[C@@H]21` here?
**A.** -34.1% (active)

**Q.** `CC(Cc1ccco1)C(=O)NC(N)=O` (stereo not given) was tested. Which growth did it give?
**A.** 102%

**Q.** For `COC(=O)C(N)CSC(c1ccccc1)(c1ccccc1)c1ccccc1` (stereo not given), which growth is on record?
**A.** 30.9%

**Q.** `COC(=O)[C@]12CC[C@@H](C)[C@H](C)[C@@H]1C1=CC[C@@H]3[C@@]4(C)C[C@@H](OC(C)=O)[C@H](O)[C@@](C)(CO)[C@@H]4[C@H](O)C[C@@]3(C)[C@]1(C)CC2` was tested. Which growth did it give?
**A.** -29.4% (active)

**Q.** Which growth does the source give for `C=C(C)[C@@H]1CC[C@]2(C)[C@H](CC=C3[C@@H]4CC(C)(C)CC[C@]4(C(=O)OC)CC[C@]32C)[C@@]1(C)CC/C(N)=N/O` here?
**A.** 34.9%

**Q.** For `COc1cccc(-c2nn(-c3ccccc3)cc2-c2ccnc(NCCNS(=O)(=O)c3ccccc3)c2)c1`, which growth is on record?
**A.** 19.1%

**Q.** For `O=C(NC1=CC(=O)c2ccccc2C1=O)c1ccccc1`, which growth is on record?
**A.** 4.25% (active)

**Q.** How did the growth turn out when `Nc1c2c(nc3ccc(Cl)cc13)CC(c1ccc(O)cc1)CC2=O` (stereo not given) was run?
**A.** 34.9%

**Q.** With `COc1cccc(-c2nn(-c3ccccc3)cc2-c2ccnc(NCCCNS(=O)(=O)c3ccc(Br)cc3)c2)c1` as the compound, how does the growth read?
**A.** 34.5%

**Q.** With `N#CC1C(=N)Cc2ccccc2-c2ccccc21` (stereo not given) as the compound, how does the growth read?
**A.** 52.3%

**Q.** With `Cc1ccc(N(CC(=O)Nc2ccc(S(=O)(=O)NC3CCN(C)CC3)cc2)S(=O)(=O)c2ccc(Cl)cc2)cc1` as the compound, how does the growth read?
**A.** 65.6%

**Q.** Which growth does the source give for `COC(=O)[C@]12CC[C@@H](C)[C@H](C)[C@@H]1C1=CC[C@@H]3[C@@]4(C)C(c5ncon5)=C[C@@](C)(CO)C4=CC[C@@]3(C)[C@]1(C)CC2` here?
**A.** -32.4% (active)

**Q.** For `NC1=C(C/C(N)=N\O)C(c2ccccc2Cl)c2c(ccc3ccccc23)O1` (stereo not given), which growth is on record?
**A.** 81.9%

**Q.** `COC(=O)[C@]12CC[C@@H](C(=O)/C=C/c3cccnc3)[C@@H]1[C@H]1CC[C@@H]3[C@@]4(C)C/C(=C/c5cccnc5)C(=O)C(C)(C)[C@@H]4CC[C@@]3(C)[C@]1(C)CC2` was tested. Which growth did it give?
**A.** -28.7% (active)

**Q.** Which growth does the source give for `C=C(C)[C@@H]1CC[C@]2(C=NCCCNCCCCNCCCN)CC[C@]3(C)[C@H](CC[C@@H]4[C@@]5(C)CCCNC(C)(C)[C@@H]5CC[C@]43C)[C@@H]12` here?
**A.** 107%

**Q.** Which growth does the source give for `CN1CCN(c2ccc3nc(-c4[nH]ncc4Nc4ncnc5c4OCCCN5)[nH]c3c2)CC1` here?
**A.** -36.3% (active)

**Q.** How did the growth turn out when `C=C(C)[C@@H]1CC[C@]2(CN)CC[C@]3(C)[C@H](CC[C@@H]4[C@@](C)(CCCN)[C@H](C(=C)C)CC[C@]43C)[C@@H]12` was run?
**A.** 58.5%

**Q.** `O=S(=O)(NCCNc1cc(-c2cn(-c3ccccc3)nc2-c2cccc(O)c2)ccn1)c1ccc(C(F)(F)F)cc1` was tested. Which growth did it give?
**A.** 18.5%

**Q.** `CN1CCN(CCOc2ccc(-c3cnc4c(-c5cccc(F)c5)cnn4c3)cc2)CC1` was tested. Which growth did it give?
**A.** 31.7%

**Q.** For `CC(C)/C=C/CC[C@](C)(O)[C@H]1CC[C@]2(C)[C@@H]1CC[C@@H]1[C@@]3(C)C/C(=C/c4cccc(C(F)(F)F)c4)C(=O)C(C)(C)[C@@H]3CC[C@]12C`, which growth is on record?
**A.** 95.4%

**Q.** How did the growth turn out when `C[N+](C)(CCCCCC[N+](C)(C)C1c2ccccc2-c2ccccc21)C1c2ccccc2-c2ccccc21` was run?
**A.** 101%

**Q.** How did the growth turn out when `CCc1nnc(NC(=O)c2ccoc2COc2ccccc2)s1` was run?
**A.** 30.8%

**Q.** With `CCN(CC)CCCCCNc1cc(OC(=O)c2ccccc2)cc2cccnc12` as the compound, how does the growth read?
**A.** 100%

**Q.** Which growth does the source give for `Cc1cc(C)c(NC(=O)c2sc3nc4c(cc3c2N)CCCC4)c(C)c1` here?
**A.** 55.2%

**Q.** For `Cc1ccc(-c2nn(Cc3cn(-c4cc(C)nc5ccccc45)nn3)c3ncnc(N)c23)cc1`, which growth is on record?
**A.** 35.6%

**Q.** With `O=C1/C(=C\c2ccc(Br)o2)SC(=S)N1CCc1ccc(O)cc1` as the compound, how does the growth read?
**A.** 26.6%

**Q.** How did the growth turn out when `C/C(=N\Nc1ccc2ccccc2n1)c1ccccn1` was run?
**A.** 1.84% (active)

**Q.** For `COC(=O)[C@]12CC[C@@H](C)[C@H](C)[C@@H]1C1=CC[C@@H]3[C@@]4(C)CC(=O)[C@H](OC(=O)c5ccco5)[C@@]5(C)COC(=C45)C[C@@]3(C)[C@]1(C)CC2`, which growth is on record?
**A.** 24.4%

**Q.** Which growth does the source give for `C[C@@H]1CCCCCCCCC[C@H](O)C(=O)C[C@@H](SC[C@@H](O)C(=O)O)C(=O)O1` here?
**A.** -2.38% (active)

**Q.** With `COc1ccc(C2NC(=O)Nc3ccccc32)c(OC)c1` (stereo not given) as the compound, how does the growth read?
**A.** 108%

**Q.** How did the growth turn out when `COc1ccc(OCC(CO)N2CCN(c3ccccc3)CC2)cc1` (stereo not given) was run?
**A.** 131%

**Q.** With `Fc1ccc2c(c1)c(-c1nc(-c3c[nH]c4ncccc34)cs1)cn2CCCN1CCCCC1` as the compound, how does the growth read?
**A.** -21.1% (active)

**Q.** `NC(Cc1ccc(O)cc1)C(=O)N/N=C/c1ccccc1O` (stereo not given) was tested. Which growth did it give?
**A.** 103%

**Q.** Which growth does the source give for `COc1ccc2c(c1)c(-c1nc(-c3c[nH]c4ncccc34)cs1)cn2C` here?
**A.** 44.3%

**Q.** Which growth does the source give for `COc1cc2c(cc1OC)C(=O)/C(=C/c1cc(-c3ccc4c(c3)OCO4)n[nH]1)C2` here?
**A.** -46.7% (active)

**Q.** Which growth does the source give for `COc1cccc(-c2nn(-c3ccccc3)cc2-c2ccnc(NCCCN)c2)c1` here?
**A.** 44%

**Q.** Which growth does the source give for `O=C1CCCC=CC[C@H]2C=C(Cl)C(=O)C2=CC[C@H](CCCCC(F)(F)F)OC(=O)CCCC=CC[C@H]2C=C(Cl)C(=O)C2=CC[C@H](CCCCC(F)(F)F)OC(=O)CCCC=CC[C@H]2C=C(Cl)C(=O)C2=CC[C@H](CCCCC(F)(F)F)O1` here?
**A.** 4.9% [6.25 µM] (active)

**Q.** `Nc1c(Cl)cc(N=Nc2ccccc2)cc1Cl` was tested. Which growth did it give?
**A.** 89.9%

**Q.** For `CC1(c2ccccc2)OC1C(=O)O` (stereo not given), which growth is on record?
**A.** 108%

**Q.** Which growth does the source give for `CCN1CCN(C(=O)[C@]23CCC(C)(C)C[C@@H]2C2=CC[C@@H]4[C@@]5(C)C/C(=C/c6cccnc6)C(=O)C(C)(C)[C@@H]5CC[C@@]4(C)[C@]2(C)CC3)CC1` here?
**A.** 5.88% (active)
